PubChem BioAssay (NCI)
The panel holds about 79,000 compounds, 15% with a hit somewhere; the sample as a whole holds those more often. Rule as the data show it: active = growth inhibition above about 70%; inactive = the rest.

What was measured:
[1] = NCI Yeast Anticancer Drug Screen. Data for the rad50 strain (AID 155);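 also: 0% = growth of vehicle-only cultures of the same strain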; settings: S. cerevisiae rad50 strain growth inhibition; at 50.0 µM; hits give high values
Outline: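 DNA repair mutant yeast, compound exposure, growth read-out; inhibition is taken relative to vehicle.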

[2] = NCI Yeast Anticancer Drug Screen. Data for the mec2-1 strain (AID 157); settings: S. cerevisiae mec2-1 strain, at 50.0 µM, hits give high values
Outline: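 Mutant yeast (mec2-1) grown with compound; growth inhibition relative to vehicle control reported.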

[3] = NCI Yeast Anticancer Drug Screen. Data for the sgs1 mgt1 strain (AID 161);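 also: 0% = growth of cultures given vehicle only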; settings: S. cerevisiae sgs1 mgt1 strain, at 50.0 µM, hits give high values
Outline: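 Percent growth inhibition was derived by comparing compound-exposed mutant yeast with vehicle-exposed cultures. The strain carries alterations in DNA damage repair.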

[4] = NCI Yeast Anticancer Drug Screen. Data for the cln2 rad14 strain (AID 165);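 also: 0% = growth equal to vehicle treated cultures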; settings: S. cerevisiae cln2 rad14 strain, at 50.0 µM, hits give high values
Outline: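 Readout is yeast growth inhibition versus vehicle-treated controls, using a strain with cln2 and rad14 alterations exposed to compound.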

[5] = NCI Yeast Anticancer Drug Screen. Data for the bub3 strain (AID 167); settings: S. cerevisiae bub3 mutant strain, at 50.0 µM, hits give high values
Outline: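 In this screen, a yeast mutant lacking normal mitotic checkpoint function is challenged with compound. Relative growth versus vehicle gives the inhibition value.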

[6] = NCI Yeast Anticancer Drug Screen. Data for the mlh1 rad18 strain (AID 175); settings: S. cerevisiae mlh1 rad18 strain growth inhibition; at 50.0 µM; hits give high values
Outline: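 Genetically defined yeast (DNA repair-deficient) exposed to compounds; growth inhibition determined relative to vehicle.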

Measured: growth inhibition

CN(C)c1ccc(C=C(C(=O)c2ccccc2)C(=O)c2ccccc2)cc1
inactive: [1] 9.45% | [2] 1.9% | [3] 0.75% | [4] 8.6% | [5] 20.1% | [6] 37%

CC(O)CN(CC(C)O)S(=O)(=O)c1ccc(N)cc1 (stereo unspecified)
inactive: [1] -9.15% | [2] -14.2% | [3] -0.45% | [4] -9.3% | [5] 13.8% | [6] -2%

O=C(O)CC/C(=N\Nc1ccc([N+](=O)[O-])cc1[N+](=O)[O-])c1ccccc1
inactive: [1] 0.7% | [2] 26.4% | [3] 44.3% | [4] -18.4% | [5] 16.2% | [6] 30.3%

S=c1nc(NCc2ccccc2)[nH]c2[nH]ncc12
inactive: [1] -6.55% | [2] -17.2% | [3] -1.6% | [4] -17.2% | [5] -21% | [6] -2.55%

C/C(=N\Nc1ccc2ccccc2n1)c1ccccc1O
inactive: [1] -19% | [2] -25.4% | [3] -37.3% | [4] -25.8% | [5] -66.5% | [6] -3.5%

CC(C)C(=O)/C=C/c1ccc(Cl)c(Cl)c1
inactive: [1] 41.2% | [2] 28.2% | [3] 26.4% | [4] -1.85% | [5] 18.9% | [6] 26.8%

CCC1C(C)(C)c2cc(C)c(C(C)=O)cc2C1(C)C (stereo unspecified)
inactive: [1] -8.1% | [2] -8.75% | [3] 7.15% | [4] -49.5% | [5] 25.6% | [6] -3.75%

C/C(CC(O)(C(F)(F)F)C(F)(F)F)=N\O
inactive: [1] -29.8% | [2] -51.2% | [3] -20.4% | [4] -15.9% | [5] -19.5% | [6] -5.65%

Cc1cccc(C)c1NC(=O)CCC(=O)CC(=O)C(C)C
inactive: [1] -2.6% | [2] -4.85% | [3] -6.2% | [4] 2.55% | [5] 7.25% | [6] -13.1%

NC(CCCCC(N)C(=O)c1ccccc1)C(=O)c1ccccc1 (stereo unspecified)
inactive: [1] -11.9% | [2] -7.45% | [3] -4.85% | [4] -15.9% | [5] 1.55% | [6] 3.25%

Cc1ccc(C(c2ccc(C)c(C)c2)C(O)C(O)C(O)C(O)CO)cc1C (stereo unspecified)
inactive: [1] -4.8% | [2] -2.6% | [3] -2.9% | [4] 1.6% | [5] -6.05% | [6] -18.4%

COC(=O)Cc1[nH]c(C(=O)OC)c(C)c1C(=O)OC
inactive: [1] -6.7% | [2] -7.45% | [3] -3.15% | [4] -21.1% | [5] -6.95% | [6] -2.2%

CC12CCC(C/C1=N\O)C2(C)CBr (stereo unspecified)
inactive: [1] 13.4% | [2] -2.15% | [3] -4.35% | [4] -1.1% | [5] -2.3% | [6] 5.1%

CCOC(=O)CC[C@@H](NC(=O)c1ccc(NCc2ccc3nc(OC)c(OC)nc3c2)cc1)C(=O)OCC
inactive: [1] 2.7% | [2] -10.2% | [3] -4.15% | [4] -9.55% | [5] 15.8% | [6] -13.4%

CC1CN(CC2COc3ccccc3O2)C(C)CN1 (stereo unspecified)
inactive: [1] 61.8% | [2] 17.4% | [3] 57.2% | [4] 58.5% | [5] 53.4% | [6] 34.2%

CC(C)OC(=O)Nc1ccc(F)c(F)c1
inactive: [1] 24.9% | [2] -16.8% | [3] 2.6% | [4] -2.8% | [5] 6.85% | [6] 20.1%

O=C1C2C3C=C4c5ccccc5N(c5ccccc5)C4([C@@H]2C(=O)N1c1ccc(F)cc1)[C@H]1C(=O)N(c2ccc(F)cc2)C(=O)[C@@H]31 (stereo partly specified)
inactive: [1] 35% | [2] 23.6% | [3] 11.5% | [4] 40.1% | [5] 21.4% | [6] 34.9%

O=c1cc(-c2ccc3ccccc3n2)oc2ccccc12
inactive: [1] -16.4% | [2] 2.5% | [3] 3.7% | [4] 28.3% | [5] -1.95% | [6] -4.2%

COc1ccc2[nH]c(=O)c(CO)c(CO)c2c1
inactive: [1] 0.45% | [2] -12.2% | [3] -1% | [4] -26.1% | [5] 0.55% | [6] 4.35%

CCSC(C#N)C(C)=O (stereo unspecified)
inactive: [1] 34.9% | [2] 22.1% | [3] 56.4% | [4] 38.5% | [5] 39% | [6] 42.6%

COc1ccc([N+](=O)[O-])c2c(NCCC[N+](C)(C)[O-])c3ccccc3nc12
inactive: [1] 24.9% | [2] -13.3% | [3] 3.05% | [4] -46.8% | [5] -19.2% | [6] 19.7%

CC1=C(C(=O)NNC(=O)c2ccccc2O)CC(C(=O)NNC(=O)c2ccccc2O)=C(C)N1
inactive: [1] 45.5% | [2] 40.5% | [3] 10.5% | [4] 17.2% | [5] 64.2% | [6] 32.4%

COc1ccc(NC(=O)c2oc3cc(O)ccc3c(=O)c2C)c([N+](=O)[O-])c1
inactive: [1] 0.65% | [2] -1.8% | [3] 11.5% | [4] 11.9% | [5] -15.2% | [6] 2.2%

Nc1ccc(Cl)c(N)c1
inactive: [1] 9.1% | [2] 26.4% | [3] 18.2% | [4] 20.1% | [5] 14.9% | [6] 21.9%

O=[N+]([O-])c1cccc(-c2cc3ccccn3c2)c1
inactive: [1] 28.9% | [2] 7% | [3] 13.8% | [4] 5.6% | [5] -1.95% | [6] 6.85%

CC(Oc1ccccc1)C(O)(c1ccc(N(C)C)cc1)c1ccc(N(C)C)cc1 (stereo unspecified)
inactive: [1] 3.3% | [2] -5.9% | [3] 9.3% | [4] 8.15% | [5] 1.4% | [6] 11.9%

CCCC(CNC(C)=O)(c1ccccc1)C1CCCCC1 (stereo unspecified)
inactive: [1] -10.7% | [2] 6.9% | [3] 3.15% | [4] 27.9% | [5] 11.2% | [6] 16.1%

CCCCNC(=S)N(CCCC)CCCC
inactive: [1] 21.8% | [2] 18.2% | [3] 10.3% | [4] -16.2% | [5] 30.9% | [6] 13.1%

COc1ccccc1NC(=O)C(C#N)=C(SC)SC
inactive: [1] 2.05% | [2] -14.2% | [3] 0.1% | [4] 18.6% | [5] -22.4% | [6] -13.7%

N=C(N)/N=C(/C=C/c1ccccc1)CC1OC(=O)c2ccccc21 (stereo unspecified)
inactive: [1] -6.95% | [2] -10.7% | [3] -22.6% | [4] -2.85% | [5] -28.8% | [6] -24.3%

COC(=O)c1nc(N)nc(C(=O)OC)c1C(=O)C(C)(C)C
inactive: [1] -11.1% | [2] -10.8% | [3] -25.9% | [4] -23.6% | [5] -41.6% | [6] -28.8%

OCCOCn1nc(-c2ccccc2)nc1-c1cnccn1
inactive: [1] -13.4% | [2] -4.55% | [3] -20.3% | [4] -27.9% | [5] -38.1% | [6] -24.1%

c1ccc(NP2(Nc3ccccc3)=NP(Nc3ccccc3)(Nc3ccccc3)=NP(Nc3ccccc3)(Nc3ccccc3)=N2)cc1
inactive: [1] -12.2% | [2] 5.55% | [3] -10.4% | [4] 15.2% | [5] 17.1% | [6] -2.2%

COC(=O)C(Cc1ccccc1)NCCN (stereo unspecified)
inactive: [1] -0.1% | [2] 7.4% | [3] -3.9% | [4] -17% | [5] -5.95% | [6] 2.1%

O=C(C(=O)c1ccccc1)c1ccccc1
inactive: [1] 9.35% | [2] -0.75% | [3] 11.7% | [4] -22.1% | [5] 9.9% | [6] -1.15%

CCSc1n[nH]c(=O)nc1NN
inactive: [1] -0.35% | [2] -3.85% | [3] -28.4% | [4] -60% | [5] -19.2% | [6] -2.75%

CC1=C(O)C(=O)C2C(=O)C1C(C)C2c1ccccc1 (stereo unspecified)
inactive: [1] -5.45% | [2] 3.05% | [3] -32.2% | [4] -7.6% | [5] -11.6% | [6] -13.9%

Nc1nc(SCC(=O)c2ccc(Br)cc2)c2[nH]cnc2n1
inactive: [1] 23.2% | [2] 3.35% | [3] -10.9% | [4] 10.1% | [5] 23.1% | [6] 26.9%

Oc1[nH]c2ccccc2c1N=NC(=S)Nc1cccc(Cl)c1
inactive: [1] -0.35% | [2] 4.4% | [3] 55.5% | [4] 35% | [5] 23.5% | [6] 15.2%

O=C(CC[N+](=O)[O-])OCC1OC(OC(=O)CC[N+](=O)[O-])C(O)C(O)C1O (stereo unspecified)
inactive: [1] 23% | [2] 0.85% | [3] 28.4% | [4] 34.1% | [5] 14.8% | [6] 38.8%

COC(=O)CCNCCSC(=O)c1ccccc1
inactive: [1] 23.5% | [2] -9.1% | [3] -6% | [4] 12.9% | [5] 8.55% | [6] 4.6%
